Results on 34 molecules are retold here after the supplement of paper PMC8975748.

Where a name gives a salt, the structure may show the parent alone.

This assay relates to Saccharomyces cerevisiae BY4741 SeMeCo community. The assay can be described thus: z-score of subpopulation abundance vs DMSO median, subpopulation auxotrophic for HM; higher = larger share of this subpopulation than in DMSO controls. Particulars: 10 µM; 24 h; SM minimal medium; subpopulation (auxotrophy): HM. Here is the method:
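Fluorescent four-plasmid SeMeCo (self-establishing metabolically cooperating S. cerevisiae BY4741 community; plasmids pH-mRuby2, pL-mWasabi, pU-eCFP, pM-TagRFP657) was grown 24 h in minimal SM medium with each Selleck FDA-approved drug at 10 µM in 384-well plates. Cells were fixed and imaged by high-content confocal microscopy. For each auxotrophic subpopulation (and the prototroph), a z-score gives the deviation from the DMSO vehicle-control population median.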
As to `CN(C)C(=O)Oc1ccc[n+](C)c1` [Pyridostigmine Bromide], the “z-score of subpopulation abundance” value worked out at 0.07. As to `CN1[C@@H]2CC[C@H]1C[C@@H](OC(=O)[C@H](CO)c1ccccc1)C2` [Hyoscyamine], the “z-score of subpopulation abundance” value was -0.73.

In the case of `CC[C@H]1[C@@H]2C[C@H]3[C@@H]4N(C)c5ccccc5[C@]45C[C@@H]([C@@H]2[C@H]5O)N3[C@@H]1O` [Ajmaline], the “z-score of subpopulation abundance” value is -0.37. As for `CC[C@H]1CN2CC[C@]3(C(=O)Nc4ccccc43)[C@@H]2C[C@@H]1/C(=C\OC)C(=O)OC` [Rhynchophylline], the figure is -0.29; as for `O=c1[nH]c2ccccc2n1CCCN1CCC(n2c(=O)[nH]c3cc(Cl)ccc32)CC1` [Domperidone], 0.27; as for `C=CN1CCCC1=O.II` [Povidone iodine], 1.1. With `CCCN1C[C@H](CSC)C[C@@H]2c3cccc4[nH]cc(c34)C[C@H]21` [Pergolide Mesylate] the figure was -0.36; with `C[C@@H]1O[C@@H](O[C@H]2C[C@@H](O)[C@]3(CO)[C@H]4[C@H](O)C[C@]5(C)[C@@H](C6=CC(=O)OC6)CC[C@]5(O)[C@@H]4CC[C@]3(O)C2)[C@H](O)[C@H](O)[C@H]1O` [Ouabain], -0.63; with `N#Cc1nn(-c2c(Cl)cc(C(F)(F)F)cc2Cl)c(N)c1[S+]([O-])C(F)(F)F` (centres undefined) [Fipronil], -0.23. With `Nc1nc(N)nc(NC2CC2)n1` [Cyromazine], the “z-score of subpopulation abundance” value was 0.9. On to `Cc1cc(O)ccc1Cl` [Chlorocresol], for which the “z-score of subpopulation abundance” value was -0.29.

For the molecule `Oc1cc(Cl)ccc1Oc1ccc(Cl)cc1Cl` [Triclosan], the “z-score of subpopulation abundance” value is -1.82. On to `C[CH2][Hg][S]c1ccccc1C(=O)[O-].[Na+]` [Thimerosal], for which the “z-score of subpopulation abundance” value was 22.6. With `CC1(C)SC2C(N)C(=O)N2C1C(=O)O` (centres undefined) [6-Aminopenicillanic acid] the figure was 0.18; with `C[C@H]1O[C@H](O[C@H]2[C@H](O)[C@@H](O)[C@@H](O)[C@H](O)[C@@H]2O)[C@@H](N)C[C@@H]1NC(=N)C(=O)O` [Kasugamycin hydrochloride], -0.08. In the case of `O=c1cccc2n1C[C@@H]1CNC[C@H]2C1` [Cytisine], the “z-score of subpopulation abundance” value stood at 0.02. On to `O=C(O[C@H]1C[C@H]2CC[C@@H](C1)[N+]21CCCC1)C(O)(c1ccccc1)c1ccccc1` [Trospium chloride], for which the “z-score of subpopulation abundance” value stood at 0.4.

`CCOC(=O)Nc1ccc(NCc2ccc(F)cc2)cc1N` [Retigabine]: the “z-score of subpopulation abundance” value was 0.58. With `COc1ccc2[nH]cc(CCN)c2c1` [5-Methoxytryptamine] the figure was -0.25. For `C=CC[C@]1(O)CC[C@H]2[C@@H]3CCC4=CC(=O)CCC4=C3C=C[C@@]21C` [Altrenogest], the “z-score of subpopulation abundance” value is -0.25. With `CC(NC(C)(C)C)C(=O)c1cccc(Cl)c1` (centres undefined) [Amfebutamone (Bupropion) HCl] the figure was -0.38; with `C[N+](C)(C)CCCCCCCCCC[N+](C)(C)C` [Decamethonium Bromide], -0.42; with `CC[N+](C)(CC)CCOC(=O)C(O)(c1ccccc1)c1ccccc1` [Methylbenactyzine Bromide], 0.02. As for `CC(C)(O)C(Cl)(Cl)Cl` [Chlorobutanol], the figure is -0.53. As for `COc1ccc(C(CN(C)C)C2(O)CCCCC2)cc1` (centres undefined) [Venlafaxine HCl], the figure is -0.61; as for `CC[C@@]1(O)C(=O)OCc2c1cc1n(c2=O)Cc2cc3ccccc3nc2-1` [Camptothecin], 0.23; as for `CCN(C)C(=O)Oc1cccc([C@H](C)N(C)C)c1` [Rivastigmine], -0.34. Consider `C=C[C@H]1CN2CC[C@H]1C[C@H]2[C@H](O)c1ccnc2ccccc12` [Cinchonidine], for which the “z-score of subpopulation abundance” value was -0.43. As to `Oc1cccc2cccnc12` [8-Hydroxyquinoline], the “z-score of subpopulation abundance” value was 2.14. As for `CC(=O)OCC1=C(C(=O)O)N2C(=O)C(N)C2SC1` (centres undefined) [7-Aminocephalosporanic acid], the figure is -0.48. With `CN1[C@@H]2C[C@@H](OC(=O)[C@H](CO)c3ccccc3)C[C@H]1[C@@H]1O[C@@H]12` [Scopolamine HBr trihydrate] the figure was -1.19; with `CCCCCCCCCCCCCCCC[n+]1ccccc1` [Cetylpyridinium Chloride], 12.4; with `CN[C@@H]1[C@@H](O)[C@@H](O[C@@H]2[C@@H](O)[C@H](O[C@H]3O[C@H](CN)CC[C@H]3N)[C@@H](N)C[C@H]2N)OC[C@]1(C)O.CN[C@@H]1[C@@H](O)[C@@H](O[C@@H]2[C@@H](O)[C@H](O[C@H]3O[C@H]([C@@H](C)N)CC[C@H]3N)[C@@H](N)C[C@H]2N)OC[C@]1(C)O.CN[C@@H]1[C@@H](O)[C@@H](O[C@@H]2[C@@H](O)[C@H](O[C@H]3O[C@H]([C@@H](C)NC)CC[C@H]3N)[C@@H](N)C[C@H]2N)OC[C@]1(C)O` [Gentamicin Sulfate], -0.24. As for `C[C@@H]1CC[C@H]2[C@@H](C)C(=O)O[C@@H]3O[C@@]4(C)CC[C@@H]1[C@]32OO4` [Artemisinin], the figure is -2.41.
